Screening results from PubChem.
Compounds with a hit are over-represented: about 3.5% of the library has one in this group of screens.
FBW7 activator: human FBW7 E3 ligase activation, primary screen; AlphaScreen FBW7–phospho-cyclin E peptide binding, activator screen; AID 1259310; normalized activity (activation), % at 26.1 µM; hit rate 0.13% among 650,000; Q969H0; in the data active = normalized activity above about 1.9%;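 note: purified mutant Fbw7 with reduced substrate affinity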
Target sequence (Q969H0 whole entry, looked up): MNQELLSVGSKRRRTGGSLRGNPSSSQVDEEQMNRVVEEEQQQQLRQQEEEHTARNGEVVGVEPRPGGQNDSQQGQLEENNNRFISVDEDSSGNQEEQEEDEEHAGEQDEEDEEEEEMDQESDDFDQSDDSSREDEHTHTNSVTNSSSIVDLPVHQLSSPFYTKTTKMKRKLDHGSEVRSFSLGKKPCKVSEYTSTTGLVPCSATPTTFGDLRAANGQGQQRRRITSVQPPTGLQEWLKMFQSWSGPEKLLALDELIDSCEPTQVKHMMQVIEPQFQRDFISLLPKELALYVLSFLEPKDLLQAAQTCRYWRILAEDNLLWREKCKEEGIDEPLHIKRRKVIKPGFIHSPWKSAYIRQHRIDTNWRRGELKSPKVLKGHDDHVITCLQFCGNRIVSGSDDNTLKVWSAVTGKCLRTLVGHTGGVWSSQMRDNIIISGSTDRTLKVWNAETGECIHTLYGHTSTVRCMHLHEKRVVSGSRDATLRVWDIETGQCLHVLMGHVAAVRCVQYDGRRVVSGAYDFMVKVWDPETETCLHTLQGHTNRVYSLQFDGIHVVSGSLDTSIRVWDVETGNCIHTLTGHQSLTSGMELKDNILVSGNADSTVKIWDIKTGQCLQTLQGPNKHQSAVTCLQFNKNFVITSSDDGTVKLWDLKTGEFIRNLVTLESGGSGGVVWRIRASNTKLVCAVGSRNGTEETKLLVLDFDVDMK
TEAD-YAP block: TEAD-YAP interaction inhibition. AID 1259422. inhibition, % at 9.12 µM. hit rate 1.4% among 640,000. HEK-TIYL cells, TEAD-Gal4/YAP UAS-luciferase luminescence; in the data active = inhibition above about 32%;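 note: 0% = median of test compound wells and 100% = reference inhibitor wells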
MITF inh: inhibitors of human MITF. hit rate 0.91% among 650,000. inhibition, % at 2.6 µM. O75030. AlphaScreen MITF homodimerization, bead proximity signal; in the data active = inhibition above about 50%;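 note: 0% = vehicle wells with protein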
GPR151 ag: human GPR151 activation; Q8TDV0; PathHunter beta-arrestin GPR151 cells, luminescence; activation, % at 11.2 µM; hit rate 1% among 650,000; in the data active = activation above about 4.9%;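 note: 0% = median of compound wells and 100% = cells with positive control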
GPR151 confirm: confirmation of human GPR151 activators; shares compounds with GPR151 ag; GPR151 PathHunter beta-arrestin cells, luminescence, 90 min; % of EA-reagent control over plate median; activation, % at 11.2 µM; 6,700 tested, under 10 active; AID 1508609;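 active = mean percent activation across replicates above the confirmation screen cutoff of 4.91%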
GPR119 ag: GPR119 activation, counter-screen for GPR151 activators; shares compounds with GPR151 ag; GPR119 PathHunter beta-arrestin cells, luminescence, 90 min; 0 = compound-well median, 100 = enzyme-acceptor control; activation, % at 11.2 µM; hit rate 0.3% among 6,700;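 active = mean percent activation in the counterscreen above 29.09%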;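 note: counterscreen on off-target GPR119 to flag nonselective hits from the GPR151 activator screen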
An asterisk follows results filed as active; x = no result shown.

SMILES	FBW7 activator	TEAD-YAP block	MITF inh	GPR151 ag	GPR151 confirm	GPR119 ag
CC12CC(NC(=O)N1c1ccccc1F)c1cc(Br)ccc1O2 (stereo not drawn)	0.9	2.8	22.2	0.0	x	x
COc1cc(OC)cc(C(=O)Nc2sc3c(c2C#N)CCN(C(C)=O)C3)c1	0.0	60.6*	8.7	7.3*	0.5	4.1
COc1cc(OC)cc(C(=O)N2CCN(C3CCC(c4ccccc4)CC3)CC2)c1 (stereo not drawn)	0.6	13.3	33.7	-0.8	x	x
CCOc1ccc(C(=O)Nc2ccc(Nc3ccc(C)nn3)cc2)cc1	0.1	-3.1	-11.5	-0.7	x	x
Fc1ccc(/C=N/Nc2nc3ccccc3s2)cc1	0.0	-64.4	3.3	7.0*	-0.5	3.9
CCOCCCNC1CCN(c2ccc(NC(=O)c3cccc(Cl)c3)cc2)CC1	0.0	26.6	12.4	16.9*	0.2	20.8
COc1ncc(-c2cncc(-c3cccc(O)c3)n2)c(OC)n1	-0.1	-32.6	7.4	12.6*	1.1	6.0
CCC(C)C(=O)Nc1nc2c(s1)C(=O)CC(C(=O)N(C)Cc1nonc1C)C2 (stereo not drawn)	0.1	-16.6	-4.7	5.7*	0.3	1.9
O=C(Cn1ncc2ccc(Cl)cc21)NCc1ccccc1	-0.1	-12.2	-3.3	3.2	x	x
NC(=O)c1ccccc1Nc1cc(Oc2ccc(N3CCNCC3)cc2)ncc1C(F)(F)F	0.7	3.1	-12.5	-1.7	x	x
Cc1ccc2ncc(C(=O)Nc3cc(C)on3)c(=O)n2c1	-0.3	-20.2	8.5	8.2*	-0.3	-3.0
Cc1ccc(NC(=O)C2CCCN2Sc2ccccc2[N+](=O)[O-])c(C)c1 (stereo not drawn)	0.0	4.8	13.8	6.0*	0.7	9.5
CCN(CC)C(=O)C1CCCN(Cc2c(O)ccc3ccccc23)C1 (stereo not drawn)	-0.2	0.9	1.9	-1.1	x	x
CCNc1nc(OC)nc(Oc2ccc(=O)n(-c3ccccc3)n2)n1	-0.1	3.3	0.2	-0.4	x	x
Cc1cc(N(CC(=O)Nc2cccc(Cl)c2C)S(C)(=O)=O)ccc1Br	-0.1	7.9	9.5	0.1	x	x
Cc1c(-c2ccc(Cl)cc2)noc1C1CCN(CCc2ccccc2)CC1	-0.1	x	8.7	8.2*	2.1	-0.8
CONC(=O)Nc1ccccc1[N+](=O)[O-]	-0.1	12.3	1.7	1.5	x	x
COc1cc(C(=O)Nc2c(C)n(C)n(-c3ccccc3)c2=O)cc(OC)c1OC	0.1	8.6	-1.7	-0.2	x	x
O=C(Nc1ccc2c(c1)OCO2)N1CCN(c2cc(-n3cccn3)ncn2)CC1	0.0	-29.4	2.2	-0.4	x	x
CCC(=O)NNC(=O)CSc1nc2cc3c(cc2cc1CC)OCO3	0.0	-8.5	3.8	0.8	x	x
O=C1NCC(O)=C1C=NCCO	-0.1	2.6	10.9	6.2*	1.0	2.9
COc1ccccc1C1c2c(oc3ccc(C)cc3c2=O)C(=O)N1CCN1CCOCC1 (stereo not drawn)	0.0	2.6	-9.0	12.7*	0.8	6.6
CCC1CCC(c2ccc(C3=N/C(=C/c4ccc(F)cc4)C(=O)O3)cc2)CC1 (stereo not drawn)	0.0	7.2	-2.6	1.5	x	x
COc1ccc(-c2[nH]ncc2CNC(C)CCn2cccn2)cc1F (stereo not drawn)	0.0	-10.8	10.1	0.4	x	x
Cn1c(=O)c2c(NC(=O)c3ccc(Cl)cc3)ccnc2n(C)c1=O	0.1	10.8	7.9	-2.3	x	x
SMILES	FBW7 activator	TEAD-YAP block	MITF inh	GPR151 ag	GPR151 confirm	GPR119 ag
COc1cc(Nc2nc(NCc3cccc(C(F)(F)F)c3)c3ncn(CCN4CCCC4=O)c3n2)cc(OC)c1OC	0.4	1.9	5.4	5.3*	-0.2	-10.4
CCC(CC)C(=O)Nc1c2c(nn1-c1ccc(OC)cc1)CS(=O)(=O)C2	0.0	-2.2	-4.3	7.4*	-0.7	7.8
Cn1c(C(=O)N2CCN(c3ccc(F)cc3)CC2)cc2c(=O)n3ccccc3nc21	0.2	1.3	-0.8	5.6*	0.6	7.9
COc1cccc(/C=C/c2nc3ccccc3c(=O)n2-c2ccc(NC(C)=O)cc2)c1OC	-0.3	3.4	0.0	5.6*	0.9	16.5
CC(C)N(C)Cc1nnnn1CC(=O)NCC(F)(F)F	-0.1	4.3	3.6	-1.6	x	x
CCC(=O)Nc1ccc(C2=NNC(=Nc3ccc(C)cc3)SC2)cc1	0.0	-6.7	16.4	0.5	x	x
NC(=O)CN1CCC(c2ccncc2)CC1	-0.1	-9.1	11.2	0.1	x	x
O=C(NCc1ccccc1)/C(=N\O)c1ccccc1	-0.1	-9.9	4.8	6.2*	-0.7	-5.4
O=[N+]([O-])c1c(N2CCCCC2)c([N+](=O)[O-])c2nsnc2c1N1CCCCC1	-0.1	2.6	12.9	5.6*	-1.4	-10.4
CCOC(=O)c1ccccc1NC(=O)c1cccc(Br)c1	0.1	2.8	-5.6	1.8	x	x
CCn1cnc2sc(C(=O)N3CCN(c4ccccc4F)CC3)c(C)c2c1=O	0.0	-1.2	3.7	-1.2	x	x
S=C(NCCc1ccccc1)NCC(c1cccnc1)N1CCOCC1 (stereo not drawn)	-0.1	2.5	-3.8	9.3*	0.8	8.8
O=C1CCCN1CCn1cnc2c(NCCO)nc(Nc3ccc(N4CCOCC4)cc3)nc21	0.1	-4.1	10.8	5.6*	0.2	0.4
Cc1cc(C)n(CCNC(=O)C(C)Oc2ccccc2)n1 (stereo not drawn)	0.1	17.0	6.7	-0.2	x	x
COc1ccc(C(=O)N/N=C/c2ccc(O)c(O)c2)cc1Br	0.0	-12.7	-17.7	-0.9	x	x
CCc1cc(-c2nc(N)ncc2-c2ccc(Br)cc2)c(O)cc1OC	0.0	-3.1	1.3	-0.3	x	x
CC(C)Oc1cc(S(=O)(=O)N2CCCCC2)ccc1N	-0.1	1.1	6.2	9.9*	-1.0	-15.6
Clc1ccc(-c2cn3c4ccccc4nc3n2CCNC2CCCCC2)cc1	0.9	-3.7	3.1	0.8	x	x
COC(=O)C1CCCCN1Cc1ccc2c(c1)CN(Cc1cnn(C)c1C)CCO2 (stereo not drawn)	0.1	3.2	-0.4	5.9*	0.8	0.5
O=C(CN1CCN(Cc2ccccc2)CC1)Nc1ccccc1	0.5	-5.5	1.4	3.0	x	x
COc1ccc(C2c3c(oc4ccc(Cl)cc4c3=O)C(=O)N2CCCN2CCOCC2)cc1OC (stereo not drawn)	-0.1	-5.6	-1.0	0.3	x	x
C/C(O)=C\c1nc2ccccc2[nH]c1=O	0.3	6.9	12.3	6.9*	0.0	12.7
COc1cccc(CN(CCN(C)C)C(=O)Nc2ccc(-c3cn[nH]c3)cc2)c1	-0.1	-11.8	1.1	-1.3	x	x
O=C(Cn1c(-c2cccnc2)nc2ccccc21)NCc1ccccc1Cl	-0.2	-7.7	6.7	5.6*	0.2	2.4
COCCCNC(=O)NCc1noc2ccc(C)cc12	0.1	-3.5	5.4	1.0	x	x
